PubChem BioAssay (NCI)
About 79,000 compounds went through this panel and 15% of them were active in at least one assay; those are over-represented in the sample as a whole. Unmarked numbers belong to inactive results. Calls of active or inactive are those of the source. Rule as the data show it: active = growth inhibition above about 70%; inactive = the rest.

Columns and labels:
[1] = NCI Yeast Anticancer Drug Screen. Data for the rad50 strain (AID 155);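 also: 0% = growth of vehicle-only cultures of the same strain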; conditions: S. cerevisiae rad50 strain growth inhibition, active compounds read high
Summary of the method: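 Genetically altered yeast (DNA repair pathway); compound treatment; growth inhibition vs vehicle ctrl.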

[2] = NCI Yeast Anticancer Drug Screen. Data for the mec2-1 strain (AID 157); conditions: S. cerevisiae mec2-1 strain, active compounds read high
Summary of the method: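 Yeast mec2-1 mutant treated with compound. Readout: growth inhibition vs vehicle controls.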

[3] = NCI Yeast Anticancer Drug Screen. Data for the sgs1 mgt1 strain (AID 161);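 also: 0% = growth of cultures given vehicle only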; conditions: S. cerevisiae sgs1 mgt1 strain, active compounds read high
Summary of the method: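 Test agents were incubated with a DNA-repair-mutant yeast strain. Growth was then read and compared against vehicle-treated controls.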

[4] = NCI Yeast Anticancer Drug Screen. Data for the cln2 rad14 strain (AID 165);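 also: 0% = growth equal to vehicle treated cultures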; conditions: S. cerevisiae cln2 rad14 strain, active compounds read high
Summary of the method: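 cln2 rad14 yeast strain; compound exposure; growth inhibition read vs vehicle controls.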

[5] = NCI Yeast Anticancer Drug Screen. Data for the bub3 strain (AID 167); conditions: S. cerevisiae bub3 mutant strain, active compounds read high
Summary of the method: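 Yeast carrying a defined mutation is treated with each compound, and growth is compared with that of vehicle-exposed cells to give inhibition.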

[6] = NCI Yeast Anticancer Drug Screen. Data for the mlh1 rad18 strain (AID 175); conditions: S. cerevisiae mlh1 rad18 strain growth inhibition, active compounds read high
Summary of the method: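 Yeast w/ defined DNA-repair lesions; compound exposure; growth vs vehicle controls → % inhibition.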

[7] = at 5.0 µM (retest, dose inferred, filed as 0.5)
[8] = at 50.0 µM (retest, dose inferred, filed as 5.0)

Structure (SMILES) | growth inhibition [1, 7] | growth inhibition [1, 8] | growth inhibition ([1]; at 50.0 µM) | growth inhibition [2, 7] | growth inhibition [2, 8] | growth inhibition ([2]; at 50.0 µM) | growth inhibition [3, 7] | growth inhibition [3, 8] | growth inhibition ([3]; at 50.0 µM) | growth inhibition [4, 7] [%] | growth inhibition [4, 8] | growth inhibition ([4]; at 50.0 µM) | growth inhibition [5, 7] | growth inhibition [5, 8] | growth inhibition ([5]; at 50.0 µM) | growth inhibition [6, 7] | growth inhibition [6, 8] | growth inhibition ([6]; at 50.0 µM)
COc1ccc(-c2c(-c3ccccc3)c(C)nc3nc(SC)nc(SC)c23)cc1OC | 24% | 95% (active) | 95% (active) | 0% | 96% (active) | 95% (active) | 12% | 97% (active) | 94.2% (active) | -2 | 92% (active) | 94.7% (active) | -20% | 94% (active) | 94.6% (active) | 2% | 96% (active) | 94.6% (active)
COc1ccc(C(c2c(O)c3ccccc3oc2=O)N2CCOCC2)cc1 (configuration not stated) | -30% | -14% | -8.2% | -10% | -6% | -3.1% | -13% | -29% | -34.9% | -19 | -17% | 76.5% (active) | -14% | 22% | -14% | -34% | -30% | -12%
Cc1cc(O)c(/C=N/c2nc(-c3cccc([N+](=O)[O-])c3)cs2)c(=O)o1 | 40% | 99% (active) | 37.9% | 42% | 100% (active) | 30% | 52% | 100% (active) | 51.2% | 22 | 99% (active) | 31% | 51% | 100% (active) | 37.7% | 54% | 99% (active) | 63.6%
C=C(CN1CCCC1)C(=O)c1ccc(OC)cc1 | -6% | 22% | 3.25% | 7% | 65% | 73% (active) | -8% | 55% | 44.4% | 31 | 81% (active) | -20.4% | -6% | 54% | -12% | 4% | 71% (active) | 46.6%
N#Cc1c(-c2ccc(Cl)c(Cl)c2)c(-c2ccc(Cl)c(Cl)c2)nn(CCO)c1=O | 73% (active) | 96% (active) | 97.8% (active) | 44% | 98% (active) | 97.6% (active) | 50% | 97% (active) | 97.5% (active) | 39 | 95% (active) | 96.8% (active) | 43% | 97% (active) | 96.3% (active) | 72% (active) | 96% (active) | 97.5% (active)
Cc1ccc(C(C)(C)C)c(O)c1O | 4% | 98% (active) | 91.2% (active) | -18% | 98% (active) | 91.7% (active) | 1% | 52% | 92.1% (active) | 8 | 98% (active) | 91.8% (active) | -9% | 98% (active) | 91.4% (active) | -25% | 97% (active) | 90.5% (active)
O=C(OCc1ccccc1CN1CCOCC1)c1ccc(Br)cc1 | -30% | 29% | 77.3% (active) | -2% | -2% | 74.5% (active) | -2% | 77% (active) | 93.7% (active) | -1 | -7% | 51.9% | 2% | 41% | 92.1% (active) | 4% | 36% | 76.1% (active)
COc1ccc(CN2CCCN(Cc3ccc(OC)cc3OC)C2c2cc(Br)ccc2O)c(OC)c1 | 31% | 98% (active) | 99% (active) | 18% | 100% (active) | 95.2% (active) | 27% | 99% (active) | 99.2% (active) | 12 | 94% (active) | 57.2% | 15% | 98% (active) | 27.9% | 63% | 99% (active) | 98.7% (active)
Cc1ccc(S(=O)(=O)OCC(C)(C)C)cc1 | -152% | -169% | 8.4% | -48% | -59% | 2.05% | -63% | -69% | -2.7% | -61 | -83% | -29.6% | -57% | 5% | 86.8% (active) | -125% | -127% | 14.5%
CN(C)c1nc(N(C)C)nc([N+](C)(C)C)n1 | 1% | -1% | 98.5% (active) | -3% | 1% | 98% (active) | -1% | -4% | 99.1% (active) | -3 | -1% | 96.5% (active) | 0% | -5% | 98% (active) | -5% | -7% | 98.7% (active)
C=CC(=O)N1C/C(=C\c2ccc(F)cc2)C(=O)/C(=C/c2ccc(F)cc2)C1 | 21% | 75% (active) | 52% | 14% | 77% (active) | 26.1% | 14% | 88% (active) | 90.2% (active) | 19 | 81% (active) | 78.5% (active) | 21% | 94% (active) | 88.6% (active) | 18% | 91% (active) | 88.1% (active)
CC1=C(C#N)C(=O)OC1(C)C(CC(=O)c1ccccc1)c1ccccc1 (configuration not stated) | 0% | 3% | -5.3% | 5% | 6% | 4.45% | 20% | 16% | 4.45% | 3 | 4% | 49.8% | 2% | 11% | 11.8% | 26% | 23% | 1.85%
c1ccc2c(c1)CC1c3[nH]c4ccccc4c3CCN21 (configuration not stated) | -6% | -5% | 88.3% (active) | 9% | 6% | 76.9% (active) | -8% | -10% | 82.8% (active) | 22 | 31% | 88.2% (active) | 6% | 23% | 77.7% (active) | 7% | 3% | 74% (active)
Cc1ccc([Si](O)(c2ccc(C)cc2)c2ccc(C)cc2)cc1 | 85% (active) | 92% (active) | 95.2% (active) | 78% (active) | 94% (active) | 93% (active) | 71% (active) | -27% | 93.5% (active) | 67 | 90% (active) | 93.6% (active) | 75% (active) | 92% (active) | 86.3% (active) | 84% (active) | 93% (active) | 94.4% (active)
CC(=C/c1ccccc1)/C=C1/NC(=S)N(/C=C2\C(=O)Oc3ccccc3C2=O)C1=O | -13% | 28% | 98.1% (active) | -8% | 41% | 98.7% (active) | -16% | 28% | 89.1% (active) | -28 | 34% | 98.5% (active) | -24% | 11% | 98.5% (active) | -7% | 12% | 98.5% (active)
O=C(NCc1ccc(F)cc1)c1ccc(C(=O)NCc2ccc(F)cc2)cc1 | 1% | -4% | -6.6% | -19% | 21% | -4.05% | -13% | 2% | -13.1% | 2 | 6% | 58.4% | 1% | 7% | -6.9% | -8% | -20% | -10.1%
O=C1OC(C2OC(=O)C(=O)C2C(=O)c2ccc([N+](=O)[O-])cc2)C(C(=O)c2ccc([N+](=O)[O-])cc2)C1=O (configuration not stated) | 5% | 57% | 91.6% (active) | 14% | 44% | 59.1% | 10% | 86% (active) | 91.5% (active) | 11 | 22% | 64.2% | 5% | 39% | 56.6% | 6% | 53% | 96.5% (active)
Nc1ccccc1C(=O)NCCc1c[nH]c2ccccc12 | 1% | 34% | 6.35% | -3% | 6% | 11.8% | 4% | 40% | 33.8% | -5 | 27% | 66.6% | -7% | 18% | 48.5% | 3% | 38% | 7%
COC(=O)c1nnc(C(=O)OC)c2c1[nH]c1ccccc12 | 4% | 77% (active) | 79% (active) | 2% | 48% | 28.4% | 2% | 50% | 55.3% | -2 | 11% | 10.6% | 0% | 37% | 42.9% | -3% | 52% | 40.1%
